The panel holds about 83,000 compounds, 20% with a hit somewhere; the sample as a whole holds those more often.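 The test compound was applied at a single concentration to cells in 96-well plates for 48 hours, and percent growth was recorded.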 The source made the active and inactive calls. Rule for the calls: active = growth percent below 10; inactive = the rest.
Assays:
Assay in all cases: NCI-60 one-dose screen, 48 h (100 = growth as untreated, 0 = no growth, -100 = all killed)
Details in all cases: 10 µM unless noted
RPMI-8226 leukemia = system: RPMI-8226 leukemia
OVCAR-8 ovarian = system: OVCAR-8 ovarian
OVCAR-5 ovarian = system: OVCAR-5 ovarian
OVCAR-4 ovarian = system: OVCAR-4 ovarian
IGROV1 ovarian = system: IGROV1 ovarian
OVCAR-3 ovarian = system: OVCAR-3 ovarian
HS 578T breast = system: HS 578T breast
NCI/ADR-RES ovarian = system: NCI/ADR-RES ovarian
T-47D breast = system: T-47D breast
BT-549 breast = system: BT-549 breast
MDA-MB-435 melanoma = system: MDA-MB-435 melanoma
SW-620 colon = system: SW-620 colon
MCF7 breast = system: MCF7 breast
HCT-116 colon = system: HCT-116 colon
HCC-2998 colon = system: HCC-2998 colon
KM12 colon = system: KM12 colon
SK-OV-3 ovarian = system: SK-OV-3 ovarian

Measured: growth

Cc1ccc2nc(C)c(-c3nnc(SCc4ccc(C#N)cc4)o3)n2c1
inactive: RPMI-8226 leukemia 93.6% | OVCAR-8 ovarian 108% | OVCAR-5 ovarian 107% | OVCAR-4 ovarian 95.8% | IGROV1 ovarian 89.5% | OVCAR-3 ovarian 109% | HS 578T breast 93.2% | NCI/ADR-RES ovarian 90.6% | T-47D breast 89.3% | BT-549 breast 85.8% | MDA-MB-435 melanoma 101% | SW-620 colon 105% | MCF7 breast 77.8% | HCT-116 colon 91.8% | HCC-2998 colon 108% | KM12 colon 106%

OC(c1cccc(-n2ccc(C(F)(F)F)n2)c1)c1cnccc1NC1CCCCCC1 (configuration not stated)
inactive: OVCAR-5 ovarian 15.2% | OVCAR-4 ovarian 40.8% | IGROV1 ovarian 38.5% | OVCAR-3 ovarian 52.4% | HS 578T breast 49.8% | NCI/ADR-RES ovarian 30% | T-47D breast 22.6% | BT-549 breast 82.5%
active: RPMI-8226 leukemia -33.4% | OVCAR-8 ovarian 6.25% | MDA-MB-435 melanoma -77.4% | SW-620 colon -86.4% | MCF7 breast -14.4% | HCT-116 colon -79.4% | HCC-2998 colon -88.8% | KM12 colon -47.1%

COc1cc(C2CC(c3cc(OC)c(OCCCOc4ccc(-n5c(/C=C/c6ccccc6)nc6ccccc6c5=O)cc4)c(OC)c3)=NO2)cc(OC)c1OC (configuration not stated)
active: RPMI-8226 leukemia -9.38%
inactive: OVCAR-8 ovarian 104% | OVCAR-5 ovarian 105% | OVCAR-4 ovarian 87% | SK-OV-3 ovarian 114% | OVCAR-3 ovarian 118% | HS 578T breast 108% | NCI/ADR-RES ovarian 107% | T-47D breast 108% | BT-549 breast 118% | MDA-MB-435 melanoma 110% | SW-620 colon 104% | MCF7 breast 97.4% | HCT-116 colon 106% | HCC-2998 colon 105% | KM12 colon 122%

C(=N\Nc1ncc(-c2cc3cc4c(cc3o2)OCO4)s1)/c1ccco1
active: OVCAR-3 ovarian 8.65% | SW-620 colon 2.26% | HCT-116 colon -13.6%
inactive: RPMI-8226 leukemia 30.9% | OVCAR-8 ovarian 23.7% | OVCAR-5 ovarian 58% | OVCAR-4 ovarian 32.5% | IGROV1 ovarian 30.2% | NCI/ADR-RES ovarian 34.7% | T-47D breast 35.2% | BT-549 breast 48.6% | MDA-MB-435 melanoma 69% | MCF7 breast 13.7% | HCC-2998 colon 62.7% | KM12 colon 15.8%

O=C(Nc1ccc(Cl)cc1)Nc1ccc(Cl)c(C(F)(F)F)c1
inactive: OVCAR-8 ovarian 19.9% | IGROV1 ovarian 29.8% | HS 578T breast 19.7%
active: RPMI-8226 leukemia -32.9% | OVCAR-5 ovarian 1.37% | SK-OV-3 ovarian -27.1% | OVCAR-3 ovarian 4.12% | NCI/ADR-RES ovarian -37.1% | T-47D breast -5.38% | MDA-MB-435 melanoma -5.12% | SW-620 colon 5.74% | MCF7 breast 9.91% | HCT-116 colon 2.77% | HCC-2998 colon -34.8% | KM12 colon 3%

COc1cc(/C=C/C(=O)N2CCN(C(=O)c3cc(OC)c(OC)c(OC)c3)CC2)ccc1OCCCN1C(=O)c2cccc3cccc(c23)C1=O
inactive: RPMI-8226 leukemia 21.6% | OVCAR-8 ovarian 50.6% | OVCAR-5 ovarian 107% | OVCAR-4 ovarian 77.9% | SK-OV-3 ovarian 121% | OVCAR-3 ovarian 73.5% | HS 578T breast 38.6% | NCI/ADR-RES ovarian 68.9% | T-47D breast 61.9% | BT-549 breast 108% | MDA-MB-435 melanoma 95.6% | SW-620 colon 100% | MCF7 breast 90.4% | KM12 colon 79.6%

O=C(CCCCCCSc1nc(-c2ccccc2)cc(-c2ccc(Cl)cc2)n1)NO
inactive: RPMI-8226 leukemia 15.7% | OVCAR-5 ovarian 21.6% | OVCAR-4 ovarian 41.3% | OVCAR-3 ovarian 25.2% | HS 578T breast 45.7% | MDA-MB-435 melanoma 19.4% | SW-620 colon 11.9% | MCF7 breast 15.9% | KM12 colon 31.4%
active: SK-OV-3 ovarian 0.785% | IGROV1 ovarian -19.6% | T-47D breast -13.7% | HCT-116 colon 6.79%

O=S(=O)(Nc1cccc(Cl)c1)c1ccc(-c2cnc(C3CC3)o2)cc1
inactive: RPMI-8226 leukemia 17.8% | OVCAR-8 ovarian 33.5% | OVCAR-4 ovarian 41.7% | SK-OV-3 ovarian 34.3% | IGROV1 ovarian 26.4% | NCI/ADR-RES ovarian 18.9% | T-47D breast 25% | BT-549 breast 26.6% | SW-620 colon 11.3% | MCF7 breast 14.2% | HCT-116 colon 15.3% | HCC-2998 colon 46.3% | KM12 colon 20.8%
active: OVCAR-3 ovarian -9.95% | HS 578T breast 1.3% | MDA-MB-435 melanoma -21.5%

COc1ccc(-c2csc(C3=C(O)CN(CCCN4CCCC4=O)C3=N)n2)cc1OC
inactive: RPMI-8226 leukemia 85.5% | OVCAR-5 ovarian 94.2% | OVCAR-4 ovarian 116% | SK-OV-3 ovarian 109% | IGROV1 ovarian 63.9% | OVCAR-3 ovarian 99.4% | HS 578T breast 92.9% | NCI/ADR-RES ovarian 100% | T-47D breast 86.5% | BT-549 breast 100% | MDA-MB-435 melanoma 116% | SW-620 colon 103% | MCF7 breast 109% | HCT-116 colon 88.7% | HCC-2998 colon 98.3% | KM12 colon 104%
